MARV entry inh = blocks Marburg virus binding to or entry into cells; actives 1.8% (n = 300,000); Marburg virus pseudotyped entry inhibition, cell reporter; Potency, µM (doses to about 37.8 µM), inactives show top-dose activity change, negative = inhibition, actives largely listed as inhibitors; calls by dose curve; tested in HEK293 cells
HCV inh = blocks hepatitis C virus. Potency, µM (top dose mostly 41.8 µM), without a hit: at the top dose activity change, negative = inhibition, actives largely listed as inhibitors. actives 3.4% (n = 340,000). Huh7.5.1 HCVcc-Cre infection, luciferase reporter, 44 h; active = well fitted inhibition curve with a large enough effect; inconclusive = small, poorly fitted or top-dose-only effect, or another doubt; inactive = no such curve, though single readings can be large or run the other way
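Infectious HCVcc-Cre (~0.5 moi) was added to cells just after compound, with cells seeded 4 h earlier at 1,000 per well. Luciferase activity after 44 h culture reported infection; substrate was incubated 15 min at room temperature before reading.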
Vaccinia mCherry = vaccinia inhibition (mCherry reporter); Vaccinia virus mCherry reporter infection, fluorescence; Potency, µM (highest dose often 36.5 µM), inactives show at the top dose activity change, negative = inhibition, actives largely listed as inhibitors; actives 0.63% (n = 310,000); AID 720579; calls by dose curve; tested in A549 cells; note: nearly all actives have a fitted effect of over 35% in size
FMDV inh = foot and mouth disease virus antiviral activity; FMDV antiviral cell-based qHTS; actives 1.2% (n = 410,000); Potency, µM (titrated, usually from 57.9 µM), inactives show at the highest dose activity change, negative = inhibition, most hits filed as inhibitors; calls by dose curve; tested in HEK293T cells; note: read-out not given here; nearly all actives have a fitted effect of over 45% in size
Lassa entry inh = Lassa virus entry inhibition | Lassa virus pseudotype entry inhibition, cell reporter | Potency, µM (highest dose often 37.9 µM), inactives show at the highest dose activity change, negative = inhibition, actives largely listed as inhibitors | actives 1.2% (n = 300,000); calls by dose curve; tested in HEK293 cells; note: nearly all actives have a fitted effect of over 50% in size
Vaccinia Venus = vaccinia inhibition (Venus reporter); Potency, µM (top dose mostly 36.5 µM), for the others: top-dose activity change, negative = inhibition, usual class: inhibitors; Vaccinia virus Venus reporter expression, fluorescence; actives 0.46% (n = 330,000); AID 720580; calls by dose curve; tested in A549 cells; note: nearly all actives have a fitted effect of over 30% in size
* hit, by the source's call; i = inactive; ? = inconclusive; · = no result shown; [ ] = another dose, or the depositor's remark. Rows were chosen to be rich in hits. Some 5.3% of all compounds tested hit in one or more screens of this group. % is set by controls: 0 for no effect and ±100 for the full control effect; potency is the fitted concentration of half-maximal effect.

SMILES | MARV entry inh | HCV inh | Vaccinia mCherry | FMDV inh | Lassa entry inh | Vaccinia Venus
Cc1cc(S(=O)(=O)c2ccc(Cl)cc2)nc(S(=O)(=O)c2ccc(Cl)cc2)c1C#N | · | · | 11µM* | 28µM* | · | 11µM*
FC(F)(F)c1cc(-c2ccccc2)nc(NCC2CCCO2)n1 (centres undefined) | ? | ? | · | 0% | -9% | ·
COc1ccccc1CNc1ncnc2ccc(-c3ccc(N(C)C)cc3)cc12 | · | · | i | -30% | · | 0%
COC(=O)c1ccccc1C(=O)N1CCOc2ccc(CN3CCN(c4ccccn4)CC3)cc2C1 | · | · | -4% | -15% | · | -7%
CC(=O)c1cccc(NC(=O)CCn2nc(C)c(S(=O)(=O)N(C)C)c2C)c1 | · | · | -7% | -19% | 14%[46.1 µM] | -6%
CC(=O)C1=C(C)N(Cc2ccccc2)C(=O)NC1c1ccc(Br)cc1 (centres undefined) | -4%[14.2 µM] | · | · | · | 16%[14.3 µM] | ·
Clc1ccc(-c2nc(-c3ccccn3)no2)cc1Cl | 2.9µM* | 1% | -1% | · | ? | -7%
COc1ccc(C2/C=C\CN(C(=O)CC(C)(C)C)CC(=O)N2Cc2ccc(F)cc2)cc1 (centres undefined) | · | 5µM* | -15% | 23% | · | -10%
CCCC[C@]1(C(=O)OCC)C[C@H](CN2CCOCC2)OC1=O | 5% | · | · | · | · | ·
CN(C)c1ccc(/C=C/c2ccnc3ccccc23)c(N)c1 | · | · | -24% | · | · | -14%
COc1cccc(C(=O)NCC(c2ccc(N(C)C)cc2)N2CCc3ccccc32)c1 (centres undefined) | · | · | -5% | -16% | -9%[46.1 µM] | 0%
C=C1C(=O)[C@]23C[C@H]1CC[C@H]2[C@]1(C)[C@@H](OC(C)=O)CC[C@@](C)(C(=O)O)[C@H]1C[C@@H]3O | · | · | 5µM* | 0% | · | ?
CCOC(=O)C1CCCN(S(=O)(=O)c2ccc(S(=O)(=O)N3CCCC3)cc2)C1 (centres undefined) | · | 1.4µM* | · | ? | · | ·
CSCC[C@@H](C(=O)NCCCCCCCCCCC(=O)N1CCN(C(=O)OC(C)(C)C)CC1)n1cc(CCO)nn1 | · | ? | -2% | ? | · | -21%
c1ccc(Nc2nc(-c3ccccc3)nc3ccccc23)cc1 | · | 14µM* | · | -20% | · | ·
Cc1ccc(C(OCCN(C)C)c2cccc(C(F)(F)F)c2)cc1 (centres undefined) | 21µM* | ? | -8% | -29% | ? | -15%
CCc1cccc(NC(=O)CN(c2ccc(C)cc2)S(=O)(=O)c2cccs2)c1 | ? | · | -17% | -16% | -8%[46.1 µM] | -8%
CN(c1ccc(OCC(=O)Nc2nc3ccccc3s2)cc1)S(=O)(=O)c1ccccc1 | 0% | ? | · | 11µM* | · | ·
CCOC(=O)[C@]12Cc3cc(Cl)ccc3[C@H]1N(C1CCCCC1)C(=O)c1cc(OC)ccc12 | · | · | ? | 2.2µM* | · | 3.5µM*
Cn1cc(CN2CCC(n3nccc3NC(=O)c3ccccc3Cl)CC2)cn1 | -1% | · | i | 0% | 6% | -10%
COc1ccc(NS(=O)(=O)c2cccc(NC(=O)C34CCC(CC3)C4)c2)cc1 | ? | ? | i | 8% | 12µM* | -18%
COc1ccc(C(=O)c2c(C)oc3ccc(O)c(CN4CCOCC4)c23)cc1 | 21µM* | -28% | · | 17% | ? | ·
CCC1CN(Cc2c(C)nc3sccn23)Cc2cc(OC)ccc2O1 (centres undefined) | · | · | -19% | -10% | · | -4%
COc1ccc(Nc2nc(N)c3cc(OC)c(OC)cc3n2)cc1 | 11µM* | · | -16%[7.34 µM] | -1% | 19%[46.1 µM] | -9%[7.34 µM]
COc1cccc(CN(C)C(=O)c2cccc(NC(=O)CC3SC(N4CCCCC4)=NC3=O)c2)c1OC (centres undefined) | · | -15% | · | ? | · | ·
CCc1ccc(NC(=O)[C@H](Cc2c[nH]c3ccccc23)NC(=O)[C@@H]2Cc3ccccc3CN2)cc1 | · | 3.5µM* | 5µM* | 8% | · | 12%
O=C(NNC(=O)C12CC3CC(CC(C3)C1)C2)c1ccccn1 | 10µM* | ? | 10µM* | ? | 7.9µM* | ?
CC1=NOC(=O)/C1=C/c1ccc(O)c(Br)c1 | 11%[46.1 µM] | 24% | i | 25µM* | 3%[46.1 µM] | -4%
